TEAD-YAP inh – TEAD-YAP interaction inhibition, primary screen, TEAD-YAP interaction inhibitor project, luminescence, HEK-TIYL cells; TEAD-Gal4/YAP UAS-luciferase luminescence; inhibition, % at 9.12 µM; 640,000 tested, 1.4% active; AID 1259422, 2018; in the data active means inhibition above about 32%
GPR151 activ – activators of human GPR151, primary screen, cell-based, PathHunter beta-arrestin, luminescence | activation, % at 11.2 µM | PathHunter beta-arrestin GPR151 cells | 650,000 tested, 1% active | G-protein coupled receptor 151 (Homo sapiens), Q8TDV0; in the data active means activation above about 4.9%
MITF inh – MITF inhibitors, primary screen, biochemical, AlphaScreen, human; Microphthalmia-associated transcription factor (Homo sapiens), O75030; AlphaScreen MITF homodimerization, bead proximity signal; inhibition, % at 2.6 µM; 650,000 tested, 0.91% active; in the data active means inhibition above about 50%
FBW7 activator – FBW7 E3 ligase activators, primary screen, biochemical, AlphaScreen, human | F-box/WD repeat-containing protein 7 (Homo sapiens), Q969H0 | AlphaScreen FBW7–phospho-cyclin E peptide binding, activator screen | normalized activity (activation), % at 26.1 µM | 650,000 tested, 0.13% active; in the data active means normalized activity above about 1.9%;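 further: purified mutant Fbw7 with reduced substrate affinity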
GPR151 confirm – GPR151 activators, triplicate retest, confirmation, cell-based, PathHunter beta-arrestin, luminescence | GPR151 PathHunter beta-arrestin cells, 90 min; % of EA-reagent control over plate median | activation, % at 11.2 µM | shares compounds with GPR151 activ | 6,700 tested, under 10 active;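 active means mean percent activation across replicates above the confirmation screen cutoff of 4.91%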
GPR119 ag – GPR119 activators in beta-arrestin cells, counter-screen for GPR151 activator project, cell-based, PathHunter beta-arrestin, luminescence, triplicate; shares compounds with GPR151 activ; 90 min; 0 = compound-well median, 100 = enzyme-acceptor control; activation, % at 11.2 µM; 6,700 tested, 0.3% active; AID 1508611, 2020;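 active means mean percent activation in the counterscreen above 29.09%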;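 further: counterscreen on off-target GPR119 to flag nonselective hits from the GPR151 activator screen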
Target sequence (Q8TDV5 whole entry, looked up): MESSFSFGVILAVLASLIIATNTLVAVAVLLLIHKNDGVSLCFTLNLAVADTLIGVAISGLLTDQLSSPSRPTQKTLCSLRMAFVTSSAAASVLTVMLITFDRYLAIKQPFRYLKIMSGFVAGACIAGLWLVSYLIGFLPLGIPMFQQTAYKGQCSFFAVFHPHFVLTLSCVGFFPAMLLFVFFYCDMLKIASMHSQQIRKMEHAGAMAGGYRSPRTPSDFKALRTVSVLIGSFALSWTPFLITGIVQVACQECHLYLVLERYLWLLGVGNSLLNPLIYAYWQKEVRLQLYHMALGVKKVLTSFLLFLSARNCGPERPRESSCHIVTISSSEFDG
Numbers stand for hits; n = inactive; x = not tested or not shown; ! = not confirmed by another sample. In the library only some 3.5% were active in any assay of this set; here they are far more common.

SMILES	TEAD-YAP inh	GPR151 activ	MITF inh	FBW7 activator	GPR151 confirm	GPR119 ag
CCN(CC)c1nc(Nc2ccc(N3CCOCC3)cc2)nc(Nc2nc3ccccc3n2C)n1	n	n	n	n	x	x
CC(C)CC(=O)N1CCC(c2nc3c(nnn3Cc3cccc(F)c3)c(=O)[nH]2)CC1	n	5.6	n	n	n	n
CC(=O)c1cccc(-c2nc(C(=O)NC3CCN(Cc4ccccc4)CC3)cs2)c1	n	9.9	n	n	n	n
CCOc1ccc(C2C(C(=O)OC(C)C)=C(C)NC3=C2C(=O)CC(c2ccc(OC)cc2)C3)cc1OC (stereo unspecified)	n	n	n	n	x	x
O=C(COc1ccccc1)Nc1ccc(Cl)cn1	n	7.8	n	n	n	n
CC1=NC2(CCN(S(C)(=O)=O)CC2)N=C1c1ccc(Cl)cc1	n	n	n	n	x	x
COc1ccc(-c2cc(C(=O)N3CCCCC3C)[nH]n2)cc1 (stereo unspecified)	n	5.3	n	n	n	n
Fc1ccc(NC(=S)NCc2ccco2)cc1	n	n	n	n	x	x
O=C(O)c1ccc(NS(=O)(=O)/C=C/c2ccccc2)cc1	n	7.0	n	n	n	n
C/C(=N\NC(=O)c1cc2c(s1)CCCC2)c1ccccc1O	n	n	n	n	x	x
O=C(CCCOc1ccccc1)Nc1ccc(S(=O)(=O)Nc2ncccn2)cc1	n	n	n	n	x	x
CCC(C)C(=O)Nc1cc(OC)c(OC)cc1C(=O)O (stereo unspecified)	n	7.1	n	n	n	n
CCc1ccccc1OCC(=O)NCc1ccccc1	n	5.8	n	n	n	n
COc1ccc(NC(=O)C2CC3CCCN3C23C(=O)N(C)c2ccccc23)cc1OC (stereo unspecified)	n	5.2	n	n	n	n
COc1ccc(CCNc2nc(Nc3ccc(N4CCOCC4)cc3)nc3c2ncn3-c2ccccc2)cc1	n	6.5	n	n	n	n
c1cc(Nc2ccc(N3CCOCC3)cc2)nc(Nc2ccc(N3CCOCC3)cc2)n1	n	n	n	n	x	x
CC(C)CCn1nc(C(=O)NN)c2ccccc2c1=O	n	6.0	n	n	n	n
O=C1CCCCN1c1cccc(NS(=O)(=O)c2cc(F)ccc2F)c1	n	7.1	n	n	n	n
CC(=O)Nc1ccc(OS(=O)(=O)c2ccc(Cl)c3ccccc23)cc1	n	n	n	n	x	x
Cc1cc(=O)[nH]c(SCc2cn3ccccc3n2)n1	n	n	n	n	x	x
CCOc1ccc(CN2CCN(Cc3cnc(N(C)C)s3)CC2CCO)cc1 (stereo unspecified)	n	5.7	n	n	n	n
N#CC1=C(N)OC2=C(C(=O)CC(c3ccco3)C2)C1c1ccc2c(c1)OCO2 (stereo unspecified)	n	n	n	n	x	x
COc1ccc(CCNc2cc(C)nc(Nc3ccc4ncccc4c3)n2)cc1	47	7.0	n	n	n	n
CSc1nc2sccn2c(=O)c1C(=O)NCc1ccccc1Oc1ccccc1	n	17	n	n	n	n
O=C(Nc1cc([N+](=O)[O-])ccc1F)c1ccccc1F	n	n	n	n	x	x
SMILES	TEAD-YAP inh	GPR151 activ	MITF inh	FBW7 activator	GPR151 confirm	GPR119 ag
Cc1ccc(NC(=O)C(=O)N/N=C/c2ccc([N+](=O)[O-])cc2)cc1C	n	15	n	n	n	n
CCn1nc(C)c(CN2CCOc3ccc(C(C)(O)COc4ccccc4)cc3C2)c1C (stereo unspecified)	n	6.3	n	n	n	n
CCCCc1ccc(NC(=S)NN2CCOCC2)cc1	n	n	n	n	x	x
CCOC(=O)c1c(C)oc2nc(CN3c4cccc5cccc(c45)S3(=O)=O)nc(N)c12	n	n	n	n	x	x
COC(=O)Cc1nc(N2CCN(c3ccc(C)cc3)C(C)C2)c2c(C)c(C)sc2n1 (stereo unspecified)	n	n	n	n	x	x
COc1ccc(-c2cccc(C(=O)NCCOc3ccccc3Cl)c2)cc1	n	n	n	n	x	x
CCS(=O)(=O)N1CCC(c2[nH]ncc2-c2cc(C)no2)CC1	n	5.9	n	n	n	n
CCOC(=O)c1sc(NC(=O)C2CC2)nc1C	n	13	n	n	n	n
COc1ccc(CCN2C(=O)c3ccc(Oc4ccc([N+](=O)[O-])cc4)cc3C2=O)cc1OC	n	n	n	n	x	x
Cc1ccc(N(CC(O)Cn2c3ccccc3c3ccccc32)S(=O)(=O)c2ccccc2)cc1 (stereo unspecified)	n	6.2	n	n	n	n
CC1(C)CC2CC(C)(CN2C(=O)COC(=O)/C(C#N)=C/c2ccc3c(c2)OCO3)C1 (stereo unspecified)	n	6.1	n	n	n	n
CCOC(=O)c1c(C)nc2c(c1C)/C(=N/O)CC(C)(C)C2	n	5.0	n	n	n	n
O=[N+]([O-])c1ccc(O)c(/C=N/N=C2\CC(c3ccccc3)N=N2)c1 (stereo unspecified)	n	n	n	n	x	x
COc1ccc(/C=N/NC(=O)CC(=O)Nc2ccc(Cl)c(Cl)c2)cc1OC	n	n	n	n	x	x
CC(=O)c1ccccc1OCC(O)CN1CCN(c2ccccc2)CC1 (stereo unspecified)	n	n	n	n	x	x
Cc1ccccc1C(=O)Nc1ccc(O)c(-c2nc3ccccc3o2)c1	n	n	n	n	x	x
CCOc1ccc(-n2c(C)cc(C(=O)CSc3nnc4ccccn34)c2C)cc1	n	n	n	n	x	x
Nc1nc(NCc2nc3ccccc3[nH]2)cc(-c2csc3ccccc23)n1	n	5.6	n	n	n	n
Cc1cnc(C(=O)OCC(=O)c2cc(C)n(CCc3ccc(F)cc3)c2C)cn1	n	8.1	n	n	n	n
Cc1cc(=O)oc2cc(OC(=O)C(C)NC(=O)OCc3ccccc3)ccc12 (stereo unspecified)	n	n	n	n	x	x
Cc1ccc(Nc2cc(C)nn2-c2nc(C)cc(C)n2)cc1	n	n	n	n	x	x
CN1C(=O)CCC12CCN(Cc1c[nH]c3ccccc13)CC2	n	8.1	n	n	n	n
Cc1nc2nc(NCc3ccccc3F)[nH]n2c(=O)c1C	n	5.0	n	n	n	n
O=c1c2ccccc2nc(SCc2cc(F)ccc2F)n1Cc1ccco1	n	n	n	n	x	x
O=C(O)c1cccc(-n2cc(-c3cc(F)cc(F)c3)cn2)c1	n	7.2	n	n	n	n
CSc1nn2ccc(-c3cccc(C(F)(F)F)c3)nc2c1C#N	n	n	n	n	x	x
COc1ccc(Nc2ccn3ncc(-c4ccc(N)cc4)c3n2)cn1	n	n	n	n	x	x
COc1ccc(CCNc2cc(N3CCN(C(=O)c4ccc(Br)cc4)CC3)ccc2[N+](=O)[O-])cc1OC	n	n	n	n	x	x
